An excerpt weighted towards active compounds, which were near 19% of everything screened.
TDP1 cell noCPT = qHTS for Inhibitors of human tyrosyl-DNA phosphodiesterase 1 (TDP1): qHTS in cells in absence of CPT; AID 686978, 2013; DT40 Tdp1-/- hTDP1 cells, no CPT, ATP luminescence, 48 h; Potency, µM (titrated, usually from 46.2 µM), hits mostly inhibitors; 15% of 420,000 active; also: nearly all actives have a fitted effect of over 55% in size
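Compound effects on proliferation are scored in DT40 Tdp1-/-;hTDP1 cells in the absence of CPT. ATP levels (CellTiter-Glo luminescence) are recorded after a ≥48 hr, 37 °C incubation.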
DT40 TDP1 CPT = DT40-hTDP1 cell growth loss with CPT; AID 686979; 12% of 420,000 active; Potency, µM (highest dose often 46.2 µM), usual class: inhibitors; chicken DT40 Tdp1-/-;hTDP1 cells + 20 nM CPT, ATP luminescence, 48 h; also: nearly all actives have a fitted effect of over 55% in size
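Chicken DT40 Tdp1-/- cells complemented with human TDP1, 400 cells/well, exposed to compounds plus 20 nM camptothecin for at least 48 h at 37 C; viability read as ATP content by CellTiter-Glo luminescence.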
HT1080-NT tox = kills 2HG-producing HT-1080-NT fibrosarcoma cells | 1.6% of 360,000 active | Potency, µM (titrated, usually from 46.1 µM), hits mostly cytotoxic | HT-1080-NT fibrosarcoma viability, CellTiter-Glo ATP luminescence, 48 h;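 also: NT is the 2HG producing partner of a matched IDH1 knockdown line; nearly all actives have a fitted effect of over 55% in size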
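HT-1080-NT; 750 cells/well; 5% FBS RPMI; 48 h compound, 37 degrees C; CellTiter-Glo luminescence; curve fitting and curve-class assignment.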
HT1080 IDH1KD tx = toxicity to HT-1080 IDH1 knockdown cells (counter line); 2% of 360,000 active; AID 686971; Potency, µM (doses to about 46.1 µM), actives largely listed as cytotoxic; HT-1080 IDH1 knockdown viability, ATP luminescence, 48 h
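IDH1KD HT-1080 cells, 750/well, RPMI + 5% FBS; compound pinned after 2 h settling; 48 h, 37 °C; CellTiter-Glo luminescence; % activity normalised to DMSO and no-cell wells; curves fitted, classed by r2 and efficacy.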
IL-1B inflam inh = inhibitors of inflammasome signaling (IL-1 beta secretion). 4.7% of 360,000 active. THP-1 LPS/ATP IL-1B secretion, AlphaLISA, 16 h; stronger effect = lower value. activity change, % at 57.5 µM; in the data active = activity change below about -50%; inconclusive = mostly about -30% to -49%
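THP-1 cells pretreated 1 hr with compounds (up to 57.5 uM final), then stimulated with LPS (250 ng/mL final) plus ATP (1.25 mM final); secreted IL-1B measured by AlphaLISA after 16 hr, decreased signal indicating inhibition.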
ELG1 DNA repair = inhibitors of ELG1-dependent DNA repair in HEK293T cells | HEK293T ELG1-luciferase reporter, luminescence, 16 h; DNA damage induced by 5-fluorouridine | Potency, µM (highest dose often 46.1 µM), hits mostly inhibitors | 2.3% of 330,000 active | AID 504467; also: nearly all actives have a fitted effect of over 55% in size
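HEK293T cells expressing luciferase-tagged ELG1 (2,000/well) received 5-Fluorouridine plus compound or DMSO for 16 hr at 37 °C. Luciferase was read by ONE-Glo luminescence after 30 min at room temperature.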
Large screens that a line does not name were inactive; ! = a repeat was not active. Unless noted, calls follow the shape of the dose curve; as a rule, active = well fitted curve in the direction sought with a large enough effect; inconclusive = small, poorly fitted or top-dose-only effect, or another doubt; inactive = no such curve, though single readings can be large; an effect the other way counts as inactive or inconclusive.

Cc1ccc(CSc2nnc(NC(=O)C3=COCCO3)s2)cc1	ELG1 DNA repair inconclusive
O=C(CC1Sc2ncnn2C1=O)Nc1ccccc1 (centres undefined)	TDP1 cell noCPT 15µM, DT40 TDP1 CPT 7.3µM
CCN1C(=O)[C@H]2[C@@H](c3ccc(C(F)(F)F)cc3)N[C@]3(CCCN(CC4CCCCC4)C3=O)[C@H]2C1=O	TDP1 cell noCPT inconclusive, DT40 TDP1 CPT inconclusive, IL-1B inflam inh inconclusive (no result: ELG1 DNA repair)
CCOC(=O)c1sc(NC(=O)c2ccoc2C)c(C(N)=O)c1C	TDP1 cell noCPT 16.4µM, DT40 TDP1 CPT 25.9µM, ELG1 DNA repair 8.2µM
COCC(C)n1c(C)cc(C(=O)CSc2nnc(-c3ccco3)o2)c1C (centres undefined)	TDP1 cell noCPT inconclusive, DT40 TDP1 CPT inconclusive
O=C(CSc1nc2ccccc2c(=O)n1CC1CCCO1)N1CCN(c2ccccc2)CC1 (centres undefined)	TDP1 cell noCPT 23µM, DT40 TDP1 CPT 26µM, HT1080-NT tox inconclusive (no result: ELG1 DNA repair)
O=C(C1=C[C@H](C2CCCCC2)C[C@H](OCc2ccc(CO)cc2)O1)N1CCN(Cc2ccc3c(c2)OCO3)CC1	TDP1 cell noCPT inconclusive, DT40 TDP1 CPT inconclusive, HT1080-NT tox inconclusive, HT1080 IDH1KD tx inconclusive, IL-1B inflam inh -70.2
CC(=O)Nc1ccc(NC(=O)c2ccc3c(c2)NC(=O)c2ccccc2S3)cc1	none (no result: HT1080-NT tox, HT1080 IDH1KD tx, IL-1B inflam inh, ELG1 DNA repair)
C=CCNC(=O)/C(C#N)=C\c1cc(Cl)c(O)c(OCC)c1	none
Cc1cc(OCC(=O)N(C)C2CCCCC2)cc(C)c1Cl	TDP1 cell noCPT 21µM, DT40 TDP1 CPT inconclusive
COc1cc(OCC(=O)NC(C)C)cc2c1C(=O)O[C@@H](C)CCCC(=O)CCCCC2	TDP1 cell noCPT 20.6µM, DT40 TDP1 CPT inconclusive, HT1080 IDH1KD tx inconclusive
CCN(CC)C(=O)c1ccc(COc2ccc(Cl)c(C)c2)o1	TDP1 cell noCPT 13µM, DT40 TDP1 CPT 16.4µM, HT1080-NT tox inconclusive, HT1080 IDH1KD tx inconclusive, ELG1 DNA repair inconclusive
CC(C)COC(=O)N1CCCCC1c1cc(C(=O)NCc2ccc(F)cc2)no1 (centres undefined)	TDP1 cell noCPT 21µM, DT40 TDP1 CPT inconclusive (no result: ELG1 DNA repair)
COC1C[C@@H](O[C@@H]2C(C)C(=O)OC(C)C(C)[C@H](OC(C)=O)C(C)C(=O)[C@@]3(CO3)CC(C)C(OC3OC(C)CC(N(C)C)[C@H]3OC(C)=O)C2C)OC(C)[C@@H]1OC(C)=O (some centres undefined)	none (no result: HT1080-NT tox, HT1080 IDH1KD tx, IL-1B inflam inh, ELG1 DNA repair)
CCC(C)c1ccccc1NC(=O)c1[nH]c(C)c(C(C)=O)c1C (centres undefined)	none
CCn1c(N2CCN(C(c3ccccc3)c3ccccc3)CC2)nc2c1c(=O)[nH]c(=O)n2C	none (no result: ELG1 DNA repair)
COCCNC(=O)c1cc2c(c(-c3cccc(C#Cc4ccc(OC)c(OC)c4)c3)n1)[C@H](CCO)N(S(=O)C(C)(C)C)C2 (some centres undefined)	TDP1 cell noCPT inconclusive, DT40 TDP1 CPT inconclusive, HT1080-NT tox inconclusive, HT1080 IDH1KD tx inconclusive (no result: ELG1 DNA repair)
CCNc1ccc(C(=O)OCC)cc1NC(=O)c1cccc(S(=O)(=O)N(C)c2ccccc2)c1	TDP1 cell noCPT 4.61µM, DT40 TDP1 CPT 16.4µM, ELG1 DNA repair 7.31µM
CCN(C(=O)COC(=O)C1CCN(S(=O)(=O)c2ccc(C)c(C)c2)CC1)C1CCCCC1	none
O=C(c1ccc(N2CCCC2=O)cc1)N1CCN(c2ccccc2O)CC1	TDP1 cell noCPT inconclusive, ELG1 DNA repair 18µM
CCOC(=O)c1c(-c2ccccc2)csc1NC(=O)COc1ccc2c(C)cc(=O)oc2c1	TDP1 cell noCPT 12µM, DT40 TDP1 CPT inconclusive, ELG1 DNA repair inconclusive
Nc1c(C(=O)CSc2ncccn2)c(=O)[nH]c(=O)n1C1CC1	ELG1 DNA repair inconclusive
CC1CC(=O)Nc2ccccc2N1C(=O)CSc1ncnc2sccc12 (centres undefined)	none
Cc1ccc(C)c(N2CCN(C3C(=O)Nc4ccccc4-n4nnnc43)CC2)c1 (centres undefined)	TDP1 cell noCPT 16.4µM, DT40 TDP1 CPT 20.6µM, HT1080-NT tox inconclusive, HT1080 IDH1KD tx 16.4µM (no result: ELG1 DNA repair)
CCn1ccnc1CN(C)Cc1nc(Cc2cccc(C(F)(F)F)c2)no1	none
CSc1ccccc1NC(=O)CSc1nnc(Cc2ccccc2)o1	none
O=C(NCc1cccc(Cl)c1)c1ccc(S(=O)(=O)Nc2cccc(C(F)(F)F)c2)cc1	TDP1 cell noCPT inconclusive, DT40 TDP1 CPT inconclusive, IL-1B inflam inh -77.9
CCCCC(=O)NC(=S)Nc1nnn(CCC)n1	TDP1 cell noCPT 5.8µM, DT40 TDP1 CPT 4.1µM, HT1080 IDH1KD tx inconclusive
COc1ccc(/C=N/NC(=O)c2cc3cc(OC)c(OC)cc3[nH]2)cc1	DT40 TDP1 CPT inconclusive, IL-1B inflam inh -51
COC(=O)c1c(NC(=O)C(C)(C)C)sc2c1CCN(Cc1ccccc1)C2	TDP1 cell noCPT inconclusive, DT40 TDP1 CPT 16µM
COc1ccc(CNC(=O)c2sc(=O)n(Cc3ccc(S(=O)(=O)N(C)C)cc3)c2C)cc1	TDP1 cell noCPT inconclusive, DT40 TDP1 CPT inconclusive, HT1080 IDH1KD tx inconclusive (no result: ELG1 DNA repair)
C[C@@H](CN=[N+]=[N-])CN1CC[C@H](C(C)(C)C)CCC1=O	TDP1 cell noCPT 13µM!, DT40 TDP1 CPT 11µM!
N#CCCCN1C(=O)C(O)(CC(=O)c2ccc3c(c2)OCCO3)c2ccccc21 (centres undefined)	TDP1 cell noCPT inconclusive, DT40 TDP1 CPT inconclusive
Cn1c(=O)c2c(nc(CN3CCc4ccccc4C3)n2Cc2ccccc2)n(C)c1=O	TDP1 cell noCPT 15µM, DT40 TDP1 CPT 23µM, ELG1 DNA repair 16µM
CCOC(=O)C(C(=O)OCC)c1cc(Br)c2noc3c2c1C(=O)c1ccccc1-3	TDP1 cell noCPT 2.59µM, DT40 TDP1 CPT 3.66µM, HT1080-NT tox 9.2µM, HT1080 IDH1KD tx 11.6µM, IL-1B inflam inh -88.8, ELG1 DNA repair inconclusive
COc1ccc(C(C(=O)NCC2CCCO2)N(Cc2cccs2)C(=O)c2snc(C(N)=O)c2N)cc1 (centres undefined)	TDP1 cell noCPT 10µM, DT40 TDP1 CPT 16µM, ELG1 DNA repair inconclusive
CCOc1ccc(N2C(=O)C3=C(C(c4ccc(Cl)cc4)=NCCN3)C2c2cccnc2)cc1 (centres undefined)	TDP1 cell noCPT inconclusive, DT40 TDP1 CPT inconclusive, HT1080-NT tox inconclusive, HT1080 IDH1KD tx 15µM
Cc1csc(Cn2c(CN(C)C)nc3ccccc3c2=O)n1	none
